This is an account of results in PubChem BioAssay (Tox21).

SMILES strings stand for the structures. Inconclusive results are not listed. Where a call stands in place of a potency, no number is given. Where a structure was tested more than once in an assay, its records may differ in their call. Calls of active or inactive are those of the source. Calls come from the whole dose curve.
Potency is the fitted concentration of half-maximal effect.

Chain of Retinoic acid receptor RXR-alpha (Homo sapiens) (P19793 whole entry, looked up): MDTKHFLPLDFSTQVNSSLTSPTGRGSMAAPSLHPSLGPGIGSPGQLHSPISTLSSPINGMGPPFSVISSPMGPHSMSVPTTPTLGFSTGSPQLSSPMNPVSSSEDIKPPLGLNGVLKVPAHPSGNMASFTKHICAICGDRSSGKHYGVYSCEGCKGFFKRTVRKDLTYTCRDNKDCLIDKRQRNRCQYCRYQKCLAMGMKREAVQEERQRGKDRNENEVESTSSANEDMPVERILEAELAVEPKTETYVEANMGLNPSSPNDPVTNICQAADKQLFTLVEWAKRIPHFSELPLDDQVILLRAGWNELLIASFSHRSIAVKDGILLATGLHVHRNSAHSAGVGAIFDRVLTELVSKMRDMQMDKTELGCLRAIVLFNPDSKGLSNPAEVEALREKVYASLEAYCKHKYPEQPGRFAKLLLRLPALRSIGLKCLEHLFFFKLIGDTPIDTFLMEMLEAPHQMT

In this assay the target is Retinoic acid receptor RXR-alpha (Homo sapiens) (UniProt P19793). The experiment in a line: qHTS assay to identify small molecule agonists of the RXR signaling pathway (AID 1159527). Note: nearly all actives have a fitted effect of over 35% in size. The note with it: HEK293T RXRa-UAS-bla, beta-lactamase ratio, 16 h; series mostly up to 76.8 µM; activation: at the top concentration. The text has this:
U.S. Tox21 Program National Center for Advancing Translational Sciences [NCATS] NIH Chemical Genomics Center [NCGC] U.S. Environmental Protection Agency [EPA] National Institutes of Environmental Health Sciences [NIEHS] National Toxicology Program [NTP] U.S. Food and Drug Administration [FDA] Tox21 Assay Overview: The Retinoid X receptor (RXR), a nuclear hormone receptor expressed in liver, spleen, placenta, epidermis, central nervous system. These receptors are able to form homo and heterodimers with other nuclear receptors and due to this heterodimerizing ability, RXR functions as master regulators producing diverse physiological effects. Three subtypes of RXR exist; alpha, beta and gamma. Retinoid X receptor alpha (RXR-alpha) has potential roles in metabolic signaling pathways, skin alopecia, dermal cysts, cardiac development, insulin sensitization etc. Therefore screening environmental chemicals on RXR-alpha signaling can be used for the studies focused on such therapeutic applications. For quantification of RXR-alpha ligands signaling, GeneBLAzer RXR alpha-UAS-bla HEK 293T (Life Technologies, Carlsbad, CA) cells containing a beta-lactamase reporter-gene under control of Retinoid X receptor-alpha response element were used to screen Tox21 10K library.
Tox21 Assay Protocol Summary: RXR-alpha HEK 293T cells were dispensed at 2,000 cells/6 uL of assay medium containing 2% charcoal-stripped FBS using a Multidrop Combi (ThermoFisher Scientific, Waltham, MA) dispenser. The assay was performed in black wall/clear-bottom 1536-well plates (Greiner Bio-One North America Inc. Monroe, NC). 9-cis retinoic acid was used as a positive control in the agonist mode screen. After the assay plates were incubated at 37 C and 5% CO2 for 5 hr, 23 nL of compounds dissolved in DMSO, positive controls or DMSO only were transferred to the assay plate by a Pintool station (Kalypsys, San Diego, CA). The assay plates were incubated at 37 C and 5% CO2 for 16 hr. One uL of LiveBLAzer B/G FRET substrate (Life Technologies) was added using a Flying Reagent Dispenser (Aurora Discovery, San Diego, CA) and the plates were incubated at room temperature for 2 hr. Fluorescence intensity (405 nm excitation, 460/530 nm emission) was measured using an Envision plate reader (PerkinElmer, Shelton, CT).
`CC(=O)c1nccs1`: the Potency entry is “inactive”.

In the case of `CCCCCCCC(=O)O`, the “activation” value is 3.87% (inactive).

Turning to `CC(C)=CCC/C(C)=C/C=O`, the “activation” value was -7.94% (inactive).

Regarding `O=C(O)Cc1c[nH]c2ccccc12`, the “activation” value is -3.89% (inactive).

For `COc1c2ccoc2cc2oc(=O)ccc12`, the Potency result is “inactive”.

Regarding `CC(=O)OCCC(C)C`, the Potency result is “inactive”.

As to `O=C(O)C1=NN(c2ccc(S(=O)(=O)O)cc2)C(=O)C1`, the Potency entry was “inactive”.

In the case of `C=CC(C)(C)C`, the Potency result was “inactive”.

Regarding `OCC(O)CS` (stereo not given), the Potency result is “inactive”.

Regarding `CCn1cc(C(=O)O)c(=O)c2cc3c(cc21)OCO3`, the Potency entry is “inactive”.

`COc1ccc(N)c(OC)c1`: the “activation” value is 14.4% [at 35.3 µM] (inactive).

As to `CC(=O)OCc1ccc2c(c1)OCO2`, the Potency entry was “inactive”.

Turning to `O=C1CCCCCCCCCCC1`, the Potency entry is “inactive”.

As for `N[C@@H](Cc1cc(I)c(Oc2ccc(O)c(I)c2)c(I)c1)C(=O)O`, the Potency entry is “inactive”.

Take `C=C1C[C@]23C[C@@]1(O)CC[C@H]2[C@@]12C=C[C@H](O)[C@@](C)(C(=O)O1)[C@H]2[C@@H]3C(=O)O`: the Potency result is “inactive”.

Consider `Cc1ccc(C(C)C)cc1`, for which the “activation” value is 5.64% (inactive).

For `Cc1ccc(Cl)cc1`, the Potency entry was “inactive”.

Take `OCC(CO)(CO)CO`: the Potency result is “inactive”.

As to `CCCCCCC(=O)O`, the “activation” value is 10.4% (inactive).

Take `CCCCCCCCCCCC(=O)N(C)CC(=O)O`: the activation is 1.89% [at 6.98 µM] (inactive).

Regarding `CO[Si](CCCNCCN)(OC)OC`, the Potency entry is “inactive”.

As for `Cc1ccc([N+](=O)[O-])cc1N`, the Potency is 21.8 µM (active) and inactive.

`CCc1cccc(O)c1`: the Potency result was “inactive”.

With `O=[N+]([O-])c1ccccc1C(F)(F)F`, the Potency entry was “inactive”.

Take `O=C1OC(=O)c2c(Cl)c(Cl)c(Cl)c(Cl)c21`: the “activation” value was -3.91% (inactive).

Regarding `OCCOCCOCCOCCOCCO`, the Potency result was “inactive”.

Consider `CCCCCCCCC(=O)O`, for which the “activation” value is 11.7% (inactive).

With `CC(C)(C)NC[C@H](O)COc1nsnc1N1CCOCC1`, the “activation” value is 0.648% [at 35.3 µM] (inactive).

`O=Cc1ccc(CO)o1`: the Potency result is “inactive”.

For the compound `O=c1n(CCCN2CCN(c3cccc(Cl)c3)CC2)nc2ccccn12`, the “activation” value was -13.7% [at 35.3 µM] (inactive).

On to `CCN(CC)CCNC(=O)c1ccc(N)cc1`, for which the Potency result is “inactive”.

Turning to `O=[N+]([O-])c1cc(C(F)(F)F)ccc1Cl`, the “activation” value is 11.6% (inactive).

`CC/C=C(\C(=O)N[C@@H]1C(=O)N2C(C(=O)OCOC(=O)C(C)(C)C)=C(COC(N)=O)CS[C@H]12)c1csc(N)n1`: the Potency result is “inactive”.

Turning to `COC(=O)OC`, the Potency entry is “inactive”.

Turning to `O=C1O[C@H]([C@H](O)CO)C(O)=C1O`, the Potency result is “inactive”.

Turning to `O=C(c1ccccc1)c1ccc(O)c(O)c1O`, the “activation” value is -16.2% (inactive).

As to `CC(=O)CC(=O)N(C)C`, the Potency entry is “inactive”.

In the case of `Clc1cccc(Cl)c1NC1=NCCN1`, the “activation” value is 5.49% [at 35.3 µM] (inactive).

As for `Cc1ncc(CO)c(CO)c1O`, the Potency result is “inactive”.

Regarding `CCCCCCCCO`, the “activation” value is 16.5% (inactive).
